Several values for one entry are separate records, joined by “and”; a condition that tells them apart may be missing. Equal entries are not always repeated. Results filed as inconclusive are left out. Activity calls are given as the source filed them. Calls follow the shape of the dose curve; as a rule, active = well fitted cell-killing curve with a large enough effect; inconclusive = small, poorly fitted or top-dose-only effect; inactive = no such curve, though single readings can be large or run the other way.
Experiment: qHTS of pediatric cancer cell lines to identify multiple opportunities for drug repurposing: Primary screen for SK-N-MC cells (AID 1347093)
Conditions: SK-N-MC viability, CellTiter-Glo luminescence, 48 h; series mostly up to 46 µM
Summary of the method: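 Metabolically active cells were quantified by ATP-dependent luminescence (CellTiter-Glo, 15 min at room temperature) following 48 h treatment. Cells had been plated at 500-1,000 per well and settled for 5 h beforehand.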
In the case of `C#Cc1cccc(Nc2ncnc3cc(OCCOC)c(OCCOC)cc23)c1`, the Potency is reported as 1.05 µM (active) and 7.5 µM (active). In the case of `COc1ccc2c3n(c(=NC(=O)c4cccnc4)nc2c1OC)CCN3`, the Potency is reported as 372 nM (active). In the case of `CC(c1cc2ccccc2s1)N(O)C(N)=O` (centres undefined), the Potency is reported as “inactive”. With `CCOc1cc(N2CCC(O)CC2)ccc1Nc1ncc2c(n1)N(C)c1ccccc1C(=O)N2C` the Potency was 332 nM (active). For `Cc1cccc(-c2nn(C(=S)Nc3ccccc3)cc2-c2ccnc3ccccc23)n1`, the Potency was “inactive”. With `Fc1ccc(Cl)cc1-c1nc(Nc2ccncc2)c2nccnc2n1` the Potency was “inactive”. With `CCC(C)(C)C(=O)O[C@H]1C[C@@H](C)C=C2C=C[C@H](C)[C@H](CC[C@@H]3C[C@@H](O)CC(=O)O3)[C@H]21` the Potency was 33200 nM (active). In the case of `O=C(c1cc(Cc2n[nH]c(=O)c3ccccc23)ccc1F)N1CCN(C(=O)C2CC2)CC1`, the Potency is reported as 7430 nM (active). With `CCc1ccc(CCOc2ccc(CC3SC(=O)NC3=O)cc2)nc1` (centres undefined) the Potency was “inactive”. In the case of `CC[C@H](Nc1ncnc2nc[nH]c12)c1nc2cccc(F)c2c(=O)n1-c1ccccc1`, the Potency is reported as 935 nM (active). With `NC(=O)c1ccc(-c2nc(-c3ccc4c(c3)OCCO4)c(-c3ccccn3)[nH]2)cc1` the Potency was “inactive”. With `CCOc1ccc(Cc2cc([C@@H]3O[C@H](CO)[C@@H](O)[C@H](O)[C@@H]3O)ccc2Cl)cc1` the Potency was 20900 nM (active). With `Nc1cccc(S(=O)(=O)N2CCCN(S(=O)(=O)c3ccc4c(c3)OCCO4)CC2)c1` the Potency was “inactive”. With `CN(C)c1ccc(Nc2nc(N)n(C(=O)c3c(F)cccc3F)n2)cc1` the Potency was 469 nM (active).
Potency is read from the fitted curve at half-maximal effect.
